Over roughly 33,000 sequences, “e-score” has its median near -0.053; the highest 2% begin near 0.38. Many of the other results were omitted from the sample, so the highest values are more common in it than they were.

This assay deals with T1, SIX1 homeodomain (reference allele) (human, UniProt Q15475 108-198).
T1 sequence: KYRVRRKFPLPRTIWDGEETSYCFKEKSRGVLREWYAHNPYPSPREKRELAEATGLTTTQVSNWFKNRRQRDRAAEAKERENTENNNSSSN
As to the kind of experiment: universal protein binding microarray; Universal all-10-mer PBM (8x60K, AMADID 030236), 300 nM GST-tagged protein, Alexa Fluor 488 anti-GST; buffer, salt, pH and temperature not stated (as in Berger); high values mean tight binding. To be noted: protein: ivt; tags: N-terminal GST; dsDNA, one strand shown. In outline: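 Homeodomains carrying a GST tag were produced by in vitro transcription/translation, then quantified by anti-GST western blot against a recombinant GST standard curve. Duplicate applications at 300 nM final concentration were made to universal 'all 10-mer' protein binding microarrays in 8×60K format. The Universal PBM Analysis Suite was used to express binding as 8-mer E-scores.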
AAGTGGAT: the binding signal is 0.182 ± 0.0178 E-score. As to AGTATTAG, the binding signal worked out at 0.301 ± 0.0212 E-score. The value for ATACGGCC was 0.344 ± 0.0108 E-score; that for AAGTATAA was 0.184 ± 0.123 E-score; that for CATACATG was 0.154 ± 0.0235 E-score. The same measure for ATCCGTCG: 0.239 ± 0.00454 E-score. In the case of CGCGGATA, the binding signal worked out at 0.3882 ± 0.00207 E-score.

Consider AGATACAA, for which the binding signal came to 0.168 ± 0.0186 E-score. Consider ATCATGTG, for which the binding signal turned out to be 0.328 ± 0.0175 E-score. GATATACC: the binding signal amounted to 0.4592 ± 0.00376 E-score.

As for ATACCACA, the binding signal amounted to 0.3 ± 0.00694 E-score.

On to TAAGGATA, for which the binding signal worked out at 0.276 ± 0.0458 E-score. On to CCCAGATA, for which the binding signal was 0.302 ± 0.0141 E-score.

Consider ATATCCAT, for which the binding signal stood at 0.389 ± 0.0181 E-score. With ATCCGGGG, the binding signal amounted to 0.418 ± 0.0155 E-score. As for ACCCGTAG, the binding signal amounted to 0.156 ± 0.0429 E-score. Turning to GGGGATAA, the binding signal was determined as 0.311 ± 0.0718 E-score. The same measure for ATACCTGC: 0.342 ± 0.0303 E-score; for TAATATCA: 0.34 ± 0.0768 E-score.

In the case of CCTATCTA, the binding signal was 0.178 ± 0.0299 E-score.

For the sequence CGATGGAG, the binding signal amounted to 0.167 ± 0.00841 E-score. On to GATATATC, for which the binding signal was found to be 0.441 ± 0.0284 E-score. For the sequence GGCCGATA, the binding signal came out at 0.29107 ± 0.000269 E-score. Take ATCTATCC: the binding signal turned out to be 0.372 ± 0.0185 E-score. The value for ACCCATCT was 0.204 ± 0.0603 E-score; that for AAATGATA was 0.415 ± 0.0488 E-score; that for CGTATAGC was 0.185 ± 0.0242 E-score.

For CTCAGGTA, the binding signal amounted to 0.16 ± 0.0411 E-score.

For the sequence ATCACCTG, the binding signal worked out at 0.33 ± 0.0102 E-score. The value for AACAATAT was 0.253 ± 0.0623 E-score; that for AACTATAC was 0.24 ± 0.0587 E-score.

On to CCGCCTGA, for which the binding signal amounted to 0.228 ± 0.0274 E-score. For the sequence CTGGATCC, the binding signal amounted to 0.351 ± 0.0527 E-score. ATCACCAC: the binding signal is 0.262 ± 0.0152 E-score.

Consider ACTATCAT, for which the binding signal is 0.3 ± 0.0715 E-score. As for CTTAACAC, the binding signal worked out at 0.151 ± 0.0479 E-score. Turning to GATCCCCC, the binding signal worked out at 0.47 ± 0.0193 E-score. In the case of ATGGGGTA, the binding signal came out at 0.163 ± 0.0446 E-score. The value for ACGATCGG was 0.169 ± 0.0263 E-score; that for ATCATGTA was 0.257 ± 0.0225 E-score. For the sequence CCGGATTA, the binding signal worked out at 0.351 ± 0.0231 E-score. AGTGGTAT: the binding signal was determined as 0.35 ± 0.0207 E-score. Turning to ACGCGATA, the binding signal came to 0.316 ± 0.0166 E-score.

On to ATCTACCG, for which the binding signal came out at 0.23245 ± 0.00017 E-score.

Turning to AATCCCCC, the binding signal turned out to be 0.261 ± 0.00738 E-score.

For the sequence CTATCCCA, the binding signal amounted to 0.257 ± 0.013 E-score. The value for CGTGATAC was 0.4798 ± 0.000721 E-score; that for AATCCCAC was 0.158 ± 0.00675 E-score. AAAATCCG: the binding signal was found to be 0.175 ± 0.0497 E-score.

As for AATATCTA, the binding signal is 0.259 ± 0.0807 E-score. Regarding ATCCACGG, the binding signal stood at 0.187 ± 0.0301 E-score. For ATCAGATG, the binding signal is 0.319 ± 0.0136 E-score. For the sequence GGATGACC, the binding signal is 0.205 ± 0.0281 E-score. As for ATGAGATG, the binding signal was found to be 0.243 ± 0.00629 E-score. Turning to CGATGATC, the binding signal is 0.379 ± 0.019 E-score.

On to CATACCGG, for which the binding signal was found to be 0.166 ± 0.0474 E-score.

For the sequence ATCTAGAT, the binding signal turned out to be 0.26 ± 0.0531 E-score.

TCCCCTCA: the binding signal was determined as 0.175 ± 0.0645 E-score. As for ATCACATC, the binding signal came out at 0.284 ± 0.0264 E-score. The same measure for AGGATAAT: 0.295 ± 0.036 E-score.

With ATCCATAC, the binding signal stood at 0.31 ± 0.0347 E-score.

Regarding GGTGTCAC, the binding signal was determined as 0.476 ± 0.0116 E-score. CAAGGGGA: the binding signal amounted to 0.165 ± 0.0484 E-score.

In the case of GATCTGCA, the binding signal was 0.258 ± 0.0208 E-score. Regarding ACAGGATC, the binding signal turned out to be 0.283 ± 0.00359 E-score.

Regarding ATTATACC, the binding signal is 0.389 ± 0.0376 E-score.

In the case of AATACTGT, the binding signal is 0.183 ± 0.00786 E-score.

Consider ATACTTCG, for which the binding signal turned out to be 0.304 ± 0.058 E-score. On to ATCCGCTA, for which the binding signal is 0.243 ± 0.0351 E-score. The same measure for GAACCCGA: 0.19 ± 0.0702 E-score; for CGGCGATC: 0.302 ± 0.0621 E-score; for CGAGATCA: 0.287 ± 0.035 E-score. On to GATACGAA, for which the binding signal amounted to 0.335 ± 0.00345 E-score. As for GGATATCC, the binding signal is 0.4671 ± 0.00165 E-score. GATCGCAC: the binding signal was determined as 0.253 ± 0.0507 E-score. For TACATATA, the binding signal amounted to 0.254 ± 0.00881 E-score.

With ATCAGTGG, the binding signal was 0.261 ± 0.0178 E-score. Regarding CTAACACC, the binding signal worked out at 0.213 ± 0.0035 E-score. Regarding CCCTTCTC, the binding signal amounted to 0.274 ± 0.0318 E-score.

As for TACACCCA, the binding signal was 0.341 ± 0.0149 E-score. Regarding ATCAAGTA, the binding signal came to 0.234 ± 0.0311 E-score.

GCGTATCC: the binding signal came to 0.369 ± 0.00641 E-score. For the sequence GATATGTA, the binding signal amounted to 0.383 ± 0.0265 E-score.

As for ATACGATA, the binding signal is 0.419 ± 0.0297 E-score. For the sequence GAACGATA, the binding signal came to 0.383 ± 0.0174 E-score. Turning to CTGATACC, the binding signal was found to be 0.4842 ± 0.00158 E-score. On to ATCAACGA, for which the binding signal amounted to 0.201 ± 0.0401 E-score. The same measure for ATCACCTA: 0.232 ± 0.0325 E-score.
